This is a sample that favours compounds with a hit; in the whole collection about 8.5% have one here.
NPSR antagonist = antagonists of human neuropeptide S receptor cAMP signaling. 1% of 220,000 active. Potency, µM (series often up to 38.3 µM), most hits filed as inhibitors. Q6W5P4. AID 1461. CHO-NPSR cells, cAMP TR-FRET, antagonist mode; also: nearly all actives have a fitted effect of over 50% in size
GoLoco inh red = RGS12 GoLoco-Gai1 interaction inhibition. Gai1:RGS12 GoLoco peptide FP, rhodamine, 10 min. Potency, µM (titrated, usually from 61.6 µM), actives largely listed as inhibitors. 0.44% of 230,000 active; active = well fitted inhibition curve with a large enough effect, not every such curve was filed as active; inactive = no such curve, though single readings can be large or run the other way; also: nearly all actives have a fitted effect of over 30% in size
KDM4E inh = inhibitors of human JMJD2E histone demethylase. B2RXH2. JMJD2E catalytic domain, FDH-coupled NADH fluorescence (FDH is formaldehyde dehydrogenase). Potency, µM (highest dose often 57.1 µM), actives largely listed as inhibitors. 1.6% of 230,000 active. AID 2147; active = well fitted inhibition curve with a large enough effect, not every such curve was filed as active; inconclusive = small, poorly fitted or top-dose-only effect, or another doubt; inactive = no such curve, though single readings can be large or run the other way; also: nearly all actives have a fitted effect of over 50% in size
ALDH1A1 inh = inhibitors of human aldehyde dehydrogenase 1A1; P00352; Purified ALDH1A1, NADH fluorescence, propionaldehyde substrate; Potency, µM (top dose mostly 75.3 µM), hits mostly inhibitors; 7.3% of 220,000 active; AID 1030; active = well fitted inhibition curve with a large enough effect, not every such curve was filed as active; inconclusive = small, poorly fitted or top-dose-only effect, or another doubt; inactive = no such curve, though single readings can be large or run the other way
Target sequence (P00352 whole entry, looked up): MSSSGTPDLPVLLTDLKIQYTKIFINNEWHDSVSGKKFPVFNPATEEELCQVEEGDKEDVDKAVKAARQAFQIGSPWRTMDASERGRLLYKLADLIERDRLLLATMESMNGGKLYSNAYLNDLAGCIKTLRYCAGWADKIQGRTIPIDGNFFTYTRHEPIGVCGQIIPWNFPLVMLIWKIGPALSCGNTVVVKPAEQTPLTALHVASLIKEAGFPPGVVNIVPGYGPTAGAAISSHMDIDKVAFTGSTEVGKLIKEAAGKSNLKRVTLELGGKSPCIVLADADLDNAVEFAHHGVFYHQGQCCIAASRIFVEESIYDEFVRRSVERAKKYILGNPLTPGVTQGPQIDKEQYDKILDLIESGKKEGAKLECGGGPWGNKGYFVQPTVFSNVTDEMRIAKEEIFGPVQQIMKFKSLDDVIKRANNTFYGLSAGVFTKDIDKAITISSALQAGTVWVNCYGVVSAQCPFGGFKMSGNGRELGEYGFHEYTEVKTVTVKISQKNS
Sfp inh = Sfp phosphopantetheinyl transferase inhibition; Q9F4F7; Biochemical Sfp PPTase activity, qHTS; Potency, µM, usual class: inhibitors; 3.5% of 310,000 active; AID 1490;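 also: the enzyme is Sfp with the accession as filed and its product quenches rhodamine fluorescence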
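After 15 min at room temperature with compound, 15 nM Sfp received 5 uM rhodamine-CoA plus 12.5 uM BHQ-2-ybbR (50 mM Hepes pH 7.6, 10 mM MgCl2). Rate came from the fluorescence difference over 30 min, ex 525/em 598 nm.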
Coupling enz = inhibits coupling enzyme system, counter-screen for aldolase hits | coupling enzyme system counterscreen, AmpLite Red fluorescence | activity change, negative = inhibition, % at 58.2 µM, hits read low | 0.67% of 290,000 active | AID 2472; in the data active = activity change below about -30%
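First, compound is pin-transferred into glyceraldehyde-3-phosphate coupling-enzyme reagent at 57.5 uM final and held 10 min at RT. Next, substrate, coupling system and AmpLite Red are added. After 20 min RT, fluorescence (525/598 nm) is read.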
Of the large screens only hits and unclear results are named; the others gave an inactive call. Unless noted, calls follow the shape of the dose curve; as a rule, active = well fitted curve in the direction sought with a large enough effect; inconclusive = small, poorly fitted or top-dose-only effect, or another doubt; inactive = no such curve, though single readings can be large; an effect the other way counts as inactive or inconclusive.

Cc1ccc2sc(C)[n+](CCCS(=O)(=O)[O-])c2c1	Sfp inh 2.8µM
O=C(CNC(=O)C(c1ccccc1)c1ccccc1)N/N=C\c1cccc(O)c1	none (no result: ALDH1A1 inh)
O=c1c(-c2ccc(O)cc2)coc2cc(O)cc(O)c12	none
CCOC(=O)C1(CCc2ccccc2)CCN(C(=O)Cc2nonc2C)CC1	none
Oc1c(Cl)cc(Cl)cc1/C=N/Nc1ncc(Br)cn1	none
Cc1cc(C)cc(-n2c(C)cc(/C=N/NC(=O)c3ccncc3)c2C)c1	KDM4E inh inconclusive, ALDH1A1 inh inconclusive
CCC(=O)CCC(=O)c1ccc2ccccc2c1	ALDH1A1 inh inconclusive
COc1cc(/C=N/NC(=S)Nc2cccc(C(=O)O)c2)cc(OC)c1OC	ALDH1A1 inh 14µM
CCCCCCn1c(CN2CCC(C)CC2)nc2c1c(=O)n(C)c(=O)n2C	ALDH1A1 inh inconclusive
Cc1cccc2sc(N(CCCN(C)C)C(=O)c3sc4ccccc4c3Cl)nc12	NPSR antagonist inconclusive, ALDH1A1 inh inconclusive, Sfp inh 32µM
Cc1ccc(-c2cc3nc(C)cc(C)n3n2)cc1	KDM4E inh inconclusive, ALDH1A1 inh inconclusive
O=C1CC(Sc2nnc(-c3ccccc3O)o2)C(=O)N1c1ccccc1 (stereo not drawn)	NPSR antagonist inconclusive, ALDH1A1 inh 3.5µM, Sfp inh 56µM
O=C(O)c1ccc(NS(=O)(=O)c2cccc3ccccc23)cc1	none (no result: NPSR antagonist, GoLoco inh red, KDM4E inh, Sfp inh, Coupling enz)
CNC(=S)N(Cc1ccco1)Cc1cc2cc(OC)ccc2[nH]c1=O	none
CC(C)(C)C(=O)NC(=S)Nc1ccc(F)cc1	ALDH1A1 inh 22.4µM
COc1ccc(N2C(=O)C(=O)/C(=C(/O)c3ccc(C)cc3)C2c2cccnc2)cc1 (stereo not drawn)	ALDH1A1 inh 7.9µM
CCn1c(SCC(=O)N2CCCCC2C)nc2ccsc2c1=O (stereo not drawn)	ALDH1A1 inh 7.94µM
COc1ccc(-n2c(-c3ccc(Cl)cc3)c[n+]3c2CCc2ccccc2-3)cc1	none
Cc1ccn2c(NC3CCCC3)c(-c3ccccn3)nc2c1	ALDH1A1 inh inconclusive
O=C1S/C(=C\c2ccc(N3CCOCC3)o2)C(=O)N1Cc1c(F)cccc1Cl	NPSR antagonist inconclusive, ALDH1A1 inh 0.126µM, Sfp inh 2.82µM, Coupling enz -40.6
Cn1c(C(=O)N2CCCC(C(=O)NCCc3ccccc3)C2)cc2sccc21 (stereo not drawn)	ALDH1A1 inh 11.2µM
COc1ccc(Oc2ncc3nc(CCc4ccccc4)c(=O)n(C)c3n2)cc1	ALDH1A1 inh inconclusive (no result: NPSR antagonist, KDM4E inh)
Cc1ccc(NCN2C(=O)C3C4C=CC(C4)C3C2=O)cc1 (stereo not drawn)	none
CCCCC(=O)NNC(=S)NC(=O)CCC	NPSR antagonist inconclusive, Sfp inh 79µM
COc1cccc(CN2CCNC(=O)C2CC(=O)NCC2CCOCC2)c1 (stereo not drawn)	none (no result: NPSR antagonist, GoLoco inh red, KDM4E inh, ALDH1A1 inh, Coupling enz)
COc1ccc(CCNC(=O)C2CCCN2C(=O)Nc2ccc(F)cc2)cc1OC (stereo not drawn)	none (no result: NPSR antagonist, GoLoco inh red, KDM4E inh, ALDH1A1 inh)
CCOC(=O)c1sc(=S)n(C)c1NC(=O)c1ccc(F)cc1	ALDH1A1 inh 2.5µM, Sfp inh 25µM
COC(=O)c1ccccc1S(=O)(=O)N(Cc1ccco1)Cc1cc2cc(OC)ccc2[nH]c1=O	KDM4E inh inconclusive, ALDH1A1 inh inconclusive, Sfp inh 22µM
COCCNC(=O)/C(C#N)=C/c1ccc(O)c([N+](=O)[O-])c1	ALDH1A1 inh inconclusive
Cc1ccc(CCNC(=O)C2CCCN(C(=O)c3cc4sccc4n3C)C2)cc1 (stereo not drawn)	ALDH1A1 inh 8.91µM
O=C(CCS(=O)(=O)c1ccc(Br)s1)NCc1ccccc1	none
COc1ccc2[nH]c3c(=O)n4c(nc3c2c1)SCCC4	KDM4E inh inconclusive, ALDH1A1 inh inconclusive
Cc1nn2c(-c3cccc(NC(=O)CSc4nc5ccccc5o4)c3)nnc2c2ccccc12	KDM4E inh inconclusive, ALDH1A1 inh inconclusive, Sfp inh 56µM
O=C(Cc1ccc(F)cc1)Nc1ccc2[nH]ncc2c1	none (no result: NPSR antagonist, GoLoco inh red, KDM4E inh, ALDH1A1 inh)
Cn1ncc2c(NCCc3ccccc3)nc(Cl)nc21	none (no result: NPSR antagonist, KDM4E inh, Sfp inh, Coupling enz)
